A selection: hits, their analogues and other compounds. The true share with any hit is near 2.4%.
D2 PAM-1: D2 dopamine receptor (human) potentiation | P14416 | HEK293 T-REx D2, calcium flux, EC20 dopamine potentiation | potentiation, % at 10 µM | 340,000 tested, 0.34% active;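 active means potentiation over 3 SD above the plate norm, cut at about 30% in these data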; further: 0% is about no effect
Target sequence (P14416 whole entry, looked up): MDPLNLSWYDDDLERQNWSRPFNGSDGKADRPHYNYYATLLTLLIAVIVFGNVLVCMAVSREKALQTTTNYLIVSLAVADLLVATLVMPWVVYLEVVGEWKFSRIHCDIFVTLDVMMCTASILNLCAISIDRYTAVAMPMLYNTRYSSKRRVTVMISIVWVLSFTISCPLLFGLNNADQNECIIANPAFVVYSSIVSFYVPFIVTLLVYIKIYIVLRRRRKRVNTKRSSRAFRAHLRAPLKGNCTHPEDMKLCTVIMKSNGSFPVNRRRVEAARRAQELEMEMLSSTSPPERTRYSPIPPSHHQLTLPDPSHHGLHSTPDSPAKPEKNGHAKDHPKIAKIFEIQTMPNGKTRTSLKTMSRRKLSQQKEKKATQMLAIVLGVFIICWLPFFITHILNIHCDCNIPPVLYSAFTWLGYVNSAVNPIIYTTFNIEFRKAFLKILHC
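Tetracycline-induced HEK293 T-REx cells force-coupled to calcium signalling expressed D2; compounds were pin-added after a 10 s baseline, read kinetically 180 s, then an EC20 dopamine challenge followed with a further 180 s calcium read.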
D2 PAM-2: potentiates the human D2 dopamine receptor allosterically; potentiation, % (test concentration not listed); 360,000 tested, 0.23% active; P14416; DiscoveRx D2 beta-arrestin cells, luminescence, 90 min; 100% = 57 uM dopamine signal; in the data active means potentiation above about 50%
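PathHunter D2 cells, attached overnight at 37 deg C, received compound in DMSO plus dopamine at EC20 (50 nM final) for 90 min at 37 deg C. Beta-arrestin recruitment was read as luminescence after 1 h with detection reagent at ambient temperature.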
D2 antagonist: antagonists of human D2 dopamine receptor. P14416. HEK293 TREx D2 cells, calcium flux, dopamine EC80. inhibition, % at 10 µM. 340,000 tested, 2% active. AID 485344; in the data active means inhibition above about 30%; inactive means below that, where a call was filed; further: 0% is about no effect
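Compounds are added to dye-loaded, induced HEK293 T-REx cells coupled to calcium release via D2; after a 3 min kinetic read an EC80 dopamine stimulus is given and fluorescence is recorded for 3 more min.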
D2 ag-1: human D2 receptor agonism in beta-arrestin assay | 360,000 tested, 0.084% active | DiscoveRx PathHunter D2 beta-arrestin, luminescence, 90 min; 100% = 57 uM dopamine signal | activation, % (no concentration beside the values); in the data active means activation above about 40%
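Agonist mode: compounds alone added to overnight-plated D2 PathHunter cells for 90 min at 37 C, with 57 uM final dopamine (EC100) defining full response. Beta-arrestin recruitment detected by chemiluminescent reagent, read after 1 h at ambient temperature.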
B2AR arrestin: agonists driving beta-arrestin recruitment to human beta2-adrenergic receptor; P07550; beta-arrestin recruitment to beta2AR, cell-based reporter; Potency, µM (highest dose often 46.1 µM), without a hit: at the top dose activation, usual class: activators; 330,000 tested, 0.02% active; AID 492947; active means well fitted activation curve with a large enough effect;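 further: potency means the concentration at half of the fitted maximal effect; 0% = DMSO controls and full agonism = EC100 isoproterenol or metaproterenol; nearly all actives have a fitted effect of over 65% in size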
D2 ag-2: activates the human D2 dopamine receptor; P14416; HEK293 T-REx D2 cells, calcium flux agonist mode; activation, % at 2 µM; 340,000 tested, 0.53% active;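 active means activation over 3 SD above normal in the single-dose calcium agonist read, cut at about 30% in these data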; further: 0% is about no effect
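In this primary screen, compounds producing a positive calcium signal within 180 s of addition to tetracycline-induced, force-coupled HEK293 Trex D2 cells are flagged; cells are dye-loaded with a no-wash calcium kit beforehand.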
Starred values were filed as active, the others as inactive; ? = inconclusive; nt = no result shown.

SMILES	D2 PAM-1	D2 PAM-2	D2 antagonist	D2 ag-1	B2AR arrestin	D2 ag-2
C/C(=N/NC(=O)c1sc(NS(=O)(=O)c2ccc(C)cc2)nc1C)c1sc(N)nc1C	-3	-3	-24	-3	0%	0
CSc1nc(N2CCN(Cc3ccc4c(c3)OCO4)CC2)c2ccccc2n1	-21	-10	38*	1	0%	0
Cn1c(SCC2CCCO2)nnc1-c1ccncc1 (stereo not drawn)	5	4	7	1	0%	0
Cc1ccc(C(=O)NCC(=O)NC23CC4CC(CC(C4)C2)C3)cc1	-8	-9	12	-5	0%	30*
Cc1nc2ccc(S(=O)(=O)CCC(=O)Nc3ccc(F)cc3C)cc2s1	4	nt	nt	nt	nt	0
Cc1onc(-c2c(Cl)cccc2Cl)c1C(=O)Nc1nc(C(C)(C)C)cs1	-2	-13	9	-6	0%	-1
CCCCNC(=O)NCC(=O)Nc1ccc(F)c(F)c1	-4	-4	40*	0	0%	0
CCC(=O)NCc1c(C)c(C)n(Cc2ccccc2)c1-n1cccc1	0	-5	3	-1	0%	-1
CN1C(=O)C(N=Nc2ccc([N+](=O)[O-])cc2)SC1=S (stereo not drawn)	nt	-9	nt	3	nt	nt
Fc1ccc(C(c2ccc(F)cc2)N2CCN(C/C=C/c3ccccc3)CC2)cc1	-25	-30	65*	-2	0%	-1
CCCCN(C(=O)c1cc2c(s1)CCC2)c1c(N)n(CCCC)c(=O)[nH]c1=O	10	15	28	-1	0%	0
O=C1C(=O)N(Cc2cccnc2)C(c2cccc([N+](=O)[O-])c2)/C1=C(\O)c1ccc2c(c1)OCCO2 (stereo not drawn)	2	-6	2	2	0%	1
CCCCNC(=S)Nc1ccccc1F	-9	-11	12	-2	0%	0
Cc1cc(-c2nc3ccccc3[nH]2)ccc1N	-3	-14	9	-1	0%	0
CCCC[n+]1ccn(-c2nc3ccccc3nc2[N-]S(=O)(=O)c2ccc(C)cc2)c1	-5	-10	15	2	0%	-1
Cc1ccc(C)c(/C=N/n2cc(-c3ccccc3)[nH]c2=S)c1	-18	-20	20	-5	1%	2
CCOc1cc(Cl)c(NC(=O)CC)cc1OCC	-21	12	71*	-1	0%	0
Brc1ccc(NC2=Nc3ccccc3CC2)cc1	-14	-8	8	0	0%	1
Cc1noc(C)c1C(=O)N1CCCC(C)(C(=O)NS(=O)(=O)C2CC2)C1 (stereo not drawn)	nt	-10	nt	1	nt	nt
Cc1cc(C(=O)CSc2nnc(-c3ccccc3)o2)c(C)n1CC1COc2ccccc2O1 (stereo not drawn)	15	9	-17	1	-4%	1
O=C(NCCN1CCOCC1)c1cccc(NS(=O)(=O)c2ccc(Br)cc2)c1	8	-16	33*	1	-1%	0
Cc1ccc(C)c(N2CCN(C(=O)CCC(=O)N3CCOc4ccc(Cl)cc43)CC2)c1	-3	-9	8	-5	1%	0
CCN(CC)CCCNC(=O)Cn1ncn2cccc2c1=O	8	10	6	-4	0%	1
CC(/C=C/c1ccccc1)=N\NC(N)=S	nt	-11	nt	-3	8.9µM*	nt
CCN1C(=O)c2ccccc2S(=O)c2ccc(C(=O)N3CCCCCC3)cc21 (stereo not drawn)	-3	-3	32*	-1	0%	0
SMILES	D2 PAM-1	D2 PAM-2	D2 antagonist	D2 ag-1	B2AR arrestin	D2 ag-2
CCCCC1CCC(C(=O)Nc2ccccc2N2CCOCC2)CC1 (stereo not drawn)	11	17	33*	-1	0%	1
COc1ccc(C/C(N)=N/OC(=O)c2ccc(Cl)cc2)cc1	-8	7	8	10	0%	0
O=C1OC(N2C(=O)CC[C@H]2C(=O)Nc2cccc(F)c2)c2ccccc21 (stereo partly drawn)	3	-27	-20	-5	0%	4
COc1ccccc1N1CCN(C(=O)c2coc(=O)c(Br)c2)CC1	-15	-17	43*	-2	6%	1
COc1ccc(CNC(=O)N2CCc3ccccc3C2)cc1	8	-10	34*	-4	0%	-1
O=C(c1cccc(Br)c1)N1CCN(C(=O)c2cccc(Br)c2)CC1	35*	-6	5	0	0%	0
CC1CCCN(CCCNC(=O)c2ccc3c(c2)N(Cc2cccc(Cl)c2)C(=O)c2ccccc2S3=O)C1 (stereo not drawn)	nt	-27	nt	-2	nt	nt
O=C(CNC(=O)C12CC3CC(CC(C3)C1)C2)N/N=C\c1ccco1	-6	80*	1	0	0%	0
COCC(=O)Nc1ccc(OC)c(Cl)c1	2	-7	37*	-3	0%	0
COc1ccc(CNC(=O)c2cc(S(=O)(=O)N3CCCC3)cn2C)cc1	-15	-1	7	4	0%	1
O=CN1CCN(C(C(=O)NC2CCCC2)c2ccc(Cl)cc2)CC1 (stereo not drawn)	0	-6	5	-2	0%	1
CCN(CC)CCNC(=O)c1ccc(Sc2ccc(C)cc2)c(NC(C)=O)c1	-31	-12	54*	-7	0%	-1
CCNC(=S)Nc1ccc2c(c1)c(=O)n(C)n2-c1ccc(C(C)(C)C)cc1	nt	-4	nt	3	nt	nt
COc1ccc(-n2nnc3c(=O)n(CC(=O)N4CCCCC4)cnc32)cc1	2	-7	3	-6	-1%	-2
CC(C)NC(=O)c1ccc(-c2ccc(F)c(F)c2)c2ccoc12	nt	-14	nt	-5	nt	nt
CCN(CC)CCOC(=O)c1ccc(NC(=O)CSc2nnc(-c3cccs3)n2CC)cc1	nt	74*	nt	13	nt	nt
CC(=O)Nc1ccc(NC(=O)CSCCc2ccccn2)cc1	34*	-12	-10	-1	-1%	0
CC(=O)Nc1ccc(/C=C2\Sc3ccccc3C2=O)cc1	-9	56*	23	?	0%	3
O=C(NCCCN1CCCC1)Nc1ccc(F)cc1	-7	-15	-6	3	0%	0

Screening results (PubChem BioAssay)
